This is an account of results in PubChem BioAssay (NCATS).

Assay [1] has as its target Lysosomal acid glucosylceramidase (Homo sapiens) (UniProt P04062). Nature of the assay: Glucocerebrosidase-p2 (AID 348; in the data active = potency below about 10 µM; note: potency is the fitted concentration of half-maximal effect). The following applies: purified GBA, blue fluorogenic substrate, 40 min. The method in brief:
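Compounds titrated from 0.6 nM upwards against 0.2 nM enzyme in pH 5.9 citric acid/KH2PO4, taurocholate, tween-20; blue fluorogenic substrate 80 uM, 40 min room temperature, stopped and read Ex 365/Em 440 for AC50.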

In assay [2] the target is Cytochrome P450 1A2 (Homo sapiens) (UniProt P05177). Nature of the assay: p450-cyp1a2 (AID 410; calls by dose curve; note: potency is the fitted concentration of half-maximal effect). The following applies: recombinant CYP1A2, luciferin-ME demethylation, luminescence; series mostly up to 57 µM. The essentials: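 Inhibition was calculated relative to 57 uM furafylline (full inhibition). The reaction used human CYP1A2 at 20nM with Luciferin-ME at its Km, 100uM, driven by an NADPH-regenerating system for 60 min at room temperature.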

Assay [3] can be described thus: NFAT Signaling Pathway (AID 444; active = well fitted curve in either direction with a large enough effect, not every such curve was filed as active;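 note: carbachol stimulus at about its EC50 of 1 µM final; % is set by controls: 0 for no effect and ±100 for the full control effect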). The conditions noted are these: Jurkat NFAT-bla M1, carbachol, beta-lactamase ratio, 5 h; at 7.69 µM (top of the series) unless noted. The essentials:
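Jurkat cells with NFAT-driven β-lactamase reporter and co-expressed M1 receptor, stimulated with carbachol (final 1 uM, ~EC50), compound titration, 5 h at 37 °C. CCF4 loaded 1 h at RT; 460/530 nm ratio gave %activity and AC50.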

Assay [4] can be described thus: Stat Signaling Pathway (AID 446; active = well fitted curve in either direction with a large enough effect, not every such curve was filed as active;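 note: ME-180 cervical cancer cells given 40 pM IL-6 alongside compound; SIE-controlled beta-lactamase reporter measured as 460/530 nm FRET emission ratio; % is set by controls: 0 for no effect and ±100 for the full control effect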). The following applies: ME-180 SIE beta-lactamase reporter, IL-6 stimulated, 5 h; at 7.69 µM (top of the series) unless noted. The essentials: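 Reporter line: ME-180 cervical carcinoma, SIE-beta-lactamase. Treatment: compound with 40 pM IL-6, 5 hrs, 37 C, in low-serum OPTI-MEM with 10 mM HEPES pH 7.3. Detection: 460/530 nm fluorescence.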

In assay [5] the target is Glucocorticoid receptor (Homo sapiens) (UniProt P04150). As to the kind of experiment: GR-EFC Redistribution (AID 451; calls by dose curve; note: potency is the fitted concentration of half-maximal effect). The conditions noted are these: CHO-K1 GR-EFC translocation, beta-gal luminescence, 2 h. The essentials:
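CHO-K1 cells expressing nuclear EA and GR-ED fragments of b-gal; compounds titrated up to 46 uM final, 2 h at 37 C. GR nuclear translocation read as complemented b-gal luminescence after 1 h RT detection.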

In assay [6] the target is Mitogen-activated protein kinase 10 (Mus musculus) (UniProt Q61831). Nature of the assay: JNK3 AlphaScreen Assay (AID 530; active = well fitted curve in either direction with a large enough effect, not every such curve was filed as active;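 note: kinase came from lysate of stimulated human HepG2 cells; signal reports phosphorylation of biotinylated GST-cJun 1-79 at Ser73 with 10 µM ATP; % is set by controls: 0 for no effect and ±100 for the full control effect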). The conditions noted are these: JNK3 lysate, c-Jun phosphorylation; series mostly up to 57.1 µM. The essentials: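 qHTS format: compounds tested as titrations against IL-1beta/TNF-alpha-activated HepG2 lysate JNK3 with biotin-GST-cJun substrate and 10 uM ATP at room temperature. Loss of anti-phospho-cJun AlphaScreen signal indicates inhibition.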
Background: Alpha assays give light when donor and acceptor beads are brought close together.

The target in assay [7] is Cytochrome P450 3A4 (Homo sapiens) (UniProt P08684). As to the kind of experiment: qHTS Assay for Inhibitors and Substrates of Cytochrome P450 3A4 (AID 884). Note: potency is the fitted concentration of half-maximal effect; nearly all actives have a fitted effect of over 50% in size. The following applies: recombinant CYP3A4, Luciferin-PPXE luminescence; series mostly up to 57.1 µM. The essentials:
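20 nM human CYP3A4 with 25 uM Luciferin-PPXE (at KM) in 200 mM KPO4, preincubated 10 min with compound; NADPH regeneration started a 60 min RT reaction. Luciferin detected by luminescence, normalized to 57 uM ketoconazole as full inhibition.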
In general terms: Quantitative high-throughput screening tests each substance at several concentrations.

For assay [8] the target is unchanged. Nature of the assay: qHTS Assay for Activators of Cytochrome P450 3A4 (AID 885). Note: nearly all actives have a fitted effect of over 65% in size. The following applies: recombinant CYP3A4, Luciferin-PPXE luminescence, 60 min; series mostly up to 57.1 µM. The essentials: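 Signal was normalized against complete inhibition by 57 uM ketoconazole. The reaction used 20nM CYP3A4 with 25uM Luciferin-PPXE, 10-min compound preincubation and a 60-min NADPH-supported step at RT.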

In assay [9] the target is Cytochrome P450 2C19 (Homo sapiens) (UniProt P33261). Nature of the assay: qHTS Assay for Inhibitors and Substrates of Cytochrome P450 2C19 (AID 899). Note: potency is the fitted concentration of half-maximal effect; nearly all actives have a fitted effect of over 60% in size. The following applies: recombinant CYP2C19, luciferin-H EGE luminescence; series mostly up to 57.1 µM. The essentials:
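5 nM human CYP2C19 with 10uM Luciferin-H EGE (at KM) in 50mM KPO4, compound preincubated 10 min at 37C, then NADPH regeneration for 60 min at 37C. Luciferin read by luminescence after detection reagent; normalized to 57uM ketoconazole as full inhibition.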

Assay [10] is described as follows: qHTS Assay for Lipid Storage Modulators (AID 1519; calls by dose curve). The conditions noted are these: Drosophila S3 cells, BODIPY lipid droplet/cell ratio, laser cytometry, cells loaded with oleic acid; for activity change, negative = inhibition: at 57.5 µM (top of the series). The method in brief: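 Cells seeded at 5,000 per well were treated with compounds over a concentration series and loaded with oleic acid (400 uM, as added). Lipid droplet fluorescence (488 nm excitation, 500-530 nm channel) was read by laser-scanning cytometry and normalized to 20 uM Triacsin C.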

Assay [11] addresses Dual specificity protein kinase CLK4 (Homo sapiens) (UniProt Q9HAZ1). Nature of the assay: qHTS Assay for Inhibitors of CDC-like Kinase 4 (ADP-FP Assay) (AID 1795).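 Note: recombinant human CLK4 phosphorylating RS repeat peptide at 1 µM ATP; % is set by controls: 0 for no effect and ±100 for the full control effect; nearly all actives have a fitted effect of over 60% in size.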 The conditions noted are these: Transcreener ADP fluorescence polarization; series mostly up to 50 µM. The method in brief: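 Kinase activity was followed as ADP output, converted from fluorescence polarization with a calibration curve. Reactions ran one hour at low ATP (1 uM) with RS peptide substrate.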

Assay [12] addresses Ubiquitin carboxyl-terminal hydrolase 1 (Homo sapiens) (UniProt O94782). As to the kind of experiment: Inhibitors of USP1/UAF1: Pilot qHTS (AID 504865).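 Note: rhodamine fluorescence freed from ubiquitin-rhodamine substrate followed over time; top concentration of the series differs between compounds; % is set by controls: 0 for no effect and ±100 for the full control effect; nearly all actives have a fitted effect of over 35% in size.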 The following applies: purified USP1/UAF1, Ub-rhodamine cleavage fluorescence; series mostly up to 54.9 µM. The essentials:
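Enzyme-free wells gave the negative control, while test wells held 1nM USP1/UAF1 preincubated with compound for 15 min at room temperature. Ub-Rho at 150nM final started the reaction, and fluorescence at 480/540 nm was recorded kinetically.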

A short description of assay [13]: AP1 Signaling Pathway (AID 357; active = well fitted curve in either direction with a large enough effect, not every such curve was filed as active;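 note: ME-180 reporter cells stimulated with EGF at its EC50 level; % is set by controls: 0 for no effect and ±100 for the full control effect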). The conditions noted are these: ME-180 AP-1-bla reporter, EGF-induced, beta-lactamase ratio, 5 h; at 7.69 µM (top of the series) unless noted. The method in brief:
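Read-out was the 460nm/530nm emission ratio (excitation 405nm) after CCF4 loading for 2.5 hours at room temperature. Cells carried an AP-1-driven beta-lactamase reporter, were stimulated with EC50 EGF plus compound for 5 hours, and AC50 values came from titrations.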

The target of assay [14] is Glucocorticoid receptor (Homo sapiens) (UniProt P04150). As to the kind of experiment: GR-GFP Redistribution (AID 450;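 active = compounds whose dose series gives a full or clear partial fitted curve of increased nuclear translocation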; note: potency is the fitted concentration of half-maximal effect). The following applies: U2OS GR-GFP nuclear translocation, laser cytometry, 2 h.
The target in assay [15] is 3',5'-cyclic-AMP phosphodiesterase 4B (Homo sapiens) (UniProt Q07343). As to the kind of experiment: qHTS Assay for Inhibitors of PDE-IV (AID 607; active = well fitted activation curve with a large enough effect in the main read-out, with a control signal flat, not every such curve was filed as active; note: % of control where 0% means no effect). The conditions noted are these: HEK293 ACTOne CNG channel cells, membrane potential fluorescence; series mostly up to 22.9 µM. The method in brief: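 Cell-based read-out of cAMP via a modified cyclic nucleotide-gated channel and membrane potential dye (535/590 nm) in HEK293 cells expressing PDE4 endogenously. Compounds tested up to 22.9 uM final; 100 uM RO 20-1724 reference.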

Assay [16] can be described thus: qHTS Assay for Identification of Small Molecule Agonists for Hypoxia Response Element Signaling Pathway (AID 914; active = well fitted activation curve with a large enough effect in the signal ratio, with a control signal flat, not every such curve was filed as active; the % refers to the signal ratio; note: potency is the fitted concentration of half-maximal effect; for activation: % of control where 0% means no effect). The following applies: ME-180 (cervical carcinoma) HRE-bla reporter, beta-lactamase ratio, CoCl2, 17 h; activation: stronger effect = higher value. The method in brief:
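In Opti-MEM containing 0.5% dialyzed FBS and 10 mM HEPES, ME-180 HRE-bla cells received a compound titration and EC50 CoCl2. They were incubated 17 hours, then CCF4-loaded 2.5 hours at room temperature before ratio reading.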

For assay [17], the target named is Dual specificity protein kinase CLK4 (Homo sapiens) (UniProt Q9HAZ1). Nature of the assay: qHTS Assay for Inhibitors of CDC-like Kinase 4 (ADP-Glo Assay) (AID 1771). Note: % is set by controls: 0 for no effect and ±100 for the full control effect; nearly all actives have a fitted effect of over 70% in size. The following applies: recombinant CLK4, ADP-Glo luminescence; series mostly up to 80 µM. The method in brief:
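Kinase reaction: Clk4 at 25 nM, RS repeat peptide substrate at 100 uM, ATP at 1 uM, 1 hr, room temperature. Product ADP detected as luciferase signal via ADP-Glo.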

Assay [18] in a line: Confirmation and Secondary Assay for Modulators of Hemoglobin Beta Chain Splicing at IVS2 654 locus (AID 910).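 Note: HeLa cells stably carrying EGFP split by mutant beta-globin IVS2-654 intron; % of control where 0% means no effect.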 The conditions noted are these: HeLa EGFP-654 splicing reporter, GFP fluorescence, 48 h; series mostly up to 38.3 µM. The method in brief: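 HeLa cells stably expressing EGFP interrupted by β-globin IVS2-654 intron, seeded overnight in Opti-MEM/2% FCS, then treated 2 days at 37 °C. Restored splicing read as total peak GFP intensity per well by laser scanning cytometry (488 nm excitation, 500–520 nm emission); 500 nM antisense PNA as control.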

Assay [19] is described as follows: Confirmation and Secondary Assay for Modulators of Hemoglobin Beta Chain Splicing at IVS2 705 locus (AID 930).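 Note: HeLa cells stably expressing the EGFP-705 splicing reporter; GFP fluorescence per well restored by corrected splicing of the IVS2-705 intron in EGFP; % of control where 0% means no effect.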 The following applies: HeLa EGFP-705 splicing reporter, GFP fluorescence, 48 h; series mostly up to 38.3 µM. The method in brief:
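Per-well GFP, captured at 1 x 8 µm resolution with 488 nm excitation, served as the read-out for HeLa EGFP-705 cells incubated 2 days with test compound versus DMSO.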

[20] abbreviates: measured here: cell count channel max response.
[21] abbreviates: measured here: lipid channel max response.

Records with an inconclusive call do not appear. Active and inactive are the calls of the source. Unless noted, calls come from the whole dose curve; as a rule, active = well fitted curve in the direction sought with a large enough effect; inconclusive = small, poorly fitted or top-dose-only effect, or another doubt; inactive = no such curve, though single readings can be large; an effect the other way counts as inactive or inconclusive.

Chain of Ubiquitin carboxyl-terminal hydrolase 1 (Homo sapiens) (O94782 whole entry, looked up): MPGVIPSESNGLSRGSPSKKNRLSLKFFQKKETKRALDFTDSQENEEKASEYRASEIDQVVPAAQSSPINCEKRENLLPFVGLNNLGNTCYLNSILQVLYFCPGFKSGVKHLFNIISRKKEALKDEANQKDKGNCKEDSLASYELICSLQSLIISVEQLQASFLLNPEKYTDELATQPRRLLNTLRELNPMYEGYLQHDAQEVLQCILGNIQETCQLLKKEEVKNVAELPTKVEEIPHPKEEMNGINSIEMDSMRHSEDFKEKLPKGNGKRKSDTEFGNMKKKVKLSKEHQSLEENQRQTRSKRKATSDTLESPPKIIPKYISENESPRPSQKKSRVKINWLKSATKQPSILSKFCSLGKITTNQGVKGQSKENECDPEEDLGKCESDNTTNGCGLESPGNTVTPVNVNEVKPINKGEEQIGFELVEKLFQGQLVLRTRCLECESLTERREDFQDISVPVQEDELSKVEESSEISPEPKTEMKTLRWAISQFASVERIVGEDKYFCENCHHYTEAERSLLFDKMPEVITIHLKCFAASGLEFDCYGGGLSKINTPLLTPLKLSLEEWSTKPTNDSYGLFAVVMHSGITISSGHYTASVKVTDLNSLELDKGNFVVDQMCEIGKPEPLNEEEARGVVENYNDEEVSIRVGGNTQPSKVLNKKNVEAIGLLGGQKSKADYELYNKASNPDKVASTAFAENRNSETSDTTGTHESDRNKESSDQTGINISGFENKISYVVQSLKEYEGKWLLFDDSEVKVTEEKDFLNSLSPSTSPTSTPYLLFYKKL
Chain of Glucocorticoid receptor (Homo sapiens) (P04150 whole entry, looked up, the tested form may be a part): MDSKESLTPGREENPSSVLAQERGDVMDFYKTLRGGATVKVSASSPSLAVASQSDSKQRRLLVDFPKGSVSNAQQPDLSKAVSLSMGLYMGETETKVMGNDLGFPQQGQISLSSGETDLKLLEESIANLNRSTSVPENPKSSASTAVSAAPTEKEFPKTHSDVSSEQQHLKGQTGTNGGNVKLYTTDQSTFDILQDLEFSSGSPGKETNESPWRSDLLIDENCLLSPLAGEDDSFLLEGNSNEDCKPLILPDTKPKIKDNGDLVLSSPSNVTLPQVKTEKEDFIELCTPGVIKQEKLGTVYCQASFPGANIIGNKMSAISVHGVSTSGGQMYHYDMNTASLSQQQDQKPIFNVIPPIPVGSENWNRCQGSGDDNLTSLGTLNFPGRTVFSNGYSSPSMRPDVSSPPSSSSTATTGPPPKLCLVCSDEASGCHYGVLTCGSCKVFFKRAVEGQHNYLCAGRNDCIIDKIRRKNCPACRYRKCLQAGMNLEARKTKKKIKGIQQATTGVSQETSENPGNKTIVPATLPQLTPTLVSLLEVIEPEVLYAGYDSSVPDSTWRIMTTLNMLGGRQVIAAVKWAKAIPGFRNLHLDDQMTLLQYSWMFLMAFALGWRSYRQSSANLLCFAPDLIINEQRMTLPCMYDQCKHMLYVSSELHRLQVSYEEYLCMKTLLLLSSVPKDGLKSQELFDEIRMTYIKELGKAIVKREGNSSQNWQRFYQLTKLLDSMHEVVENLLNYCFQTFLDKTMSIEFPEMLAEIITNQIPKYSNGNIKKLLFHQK
Chain of Cytochrome P450 3A4 (Homo sapiens) (P08684 whole entry, looked up): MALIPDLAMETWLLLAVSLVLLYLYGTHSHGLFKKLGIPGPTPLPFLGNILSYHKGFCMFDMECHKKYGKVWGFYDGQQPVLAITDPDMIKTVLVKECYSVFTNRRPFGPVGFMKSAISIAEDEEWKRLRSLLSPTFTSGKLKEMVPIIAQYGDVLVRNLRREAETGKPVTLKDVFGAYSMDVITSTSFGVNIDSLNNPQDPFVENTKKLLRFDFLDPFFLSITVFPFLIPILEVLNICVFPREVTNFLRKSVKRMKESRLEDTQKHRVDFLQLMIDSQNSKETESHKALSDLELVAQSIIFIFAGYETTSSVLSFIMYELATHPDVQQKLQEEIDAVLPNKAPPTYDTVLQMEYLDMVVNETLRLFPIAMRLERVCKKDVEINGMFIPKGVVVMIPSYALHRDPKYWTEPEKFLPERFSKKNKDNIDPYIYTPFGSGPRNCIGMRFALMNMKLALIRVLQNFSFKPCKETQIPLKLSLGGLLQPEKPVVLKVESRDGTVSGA
Chain of Dual specificity protein kinase CLK4 (Homo sapiens) (Q9HAZ1 whole entry, looked up): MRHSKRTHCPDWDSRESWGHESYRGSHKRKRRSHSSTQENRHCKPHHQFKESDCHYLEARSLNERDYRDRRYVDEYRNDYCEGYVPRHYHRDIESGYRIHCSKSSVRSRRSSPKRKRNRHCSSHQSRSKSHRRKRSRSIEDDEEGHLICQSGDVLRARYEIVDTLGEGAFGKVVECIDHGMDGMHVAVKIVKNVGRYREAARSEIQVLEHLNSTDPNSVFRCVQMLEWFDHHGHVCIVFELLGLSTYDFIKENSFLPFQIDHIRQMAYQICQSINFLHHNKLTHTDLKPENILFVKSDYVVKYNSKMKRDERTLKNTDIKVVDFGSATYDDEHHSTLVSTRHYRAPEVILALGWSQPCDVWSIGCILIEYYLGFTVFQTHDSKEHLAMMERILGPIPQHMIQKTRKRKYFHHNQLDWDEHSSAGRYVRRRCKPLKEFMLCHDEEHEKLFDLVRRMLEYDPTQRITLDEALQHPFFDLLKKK
Chain of 3',5'-cyclic-AMP phosphodiesterase 4B (Homo sapiens) (Q07343 whole entry, looked up): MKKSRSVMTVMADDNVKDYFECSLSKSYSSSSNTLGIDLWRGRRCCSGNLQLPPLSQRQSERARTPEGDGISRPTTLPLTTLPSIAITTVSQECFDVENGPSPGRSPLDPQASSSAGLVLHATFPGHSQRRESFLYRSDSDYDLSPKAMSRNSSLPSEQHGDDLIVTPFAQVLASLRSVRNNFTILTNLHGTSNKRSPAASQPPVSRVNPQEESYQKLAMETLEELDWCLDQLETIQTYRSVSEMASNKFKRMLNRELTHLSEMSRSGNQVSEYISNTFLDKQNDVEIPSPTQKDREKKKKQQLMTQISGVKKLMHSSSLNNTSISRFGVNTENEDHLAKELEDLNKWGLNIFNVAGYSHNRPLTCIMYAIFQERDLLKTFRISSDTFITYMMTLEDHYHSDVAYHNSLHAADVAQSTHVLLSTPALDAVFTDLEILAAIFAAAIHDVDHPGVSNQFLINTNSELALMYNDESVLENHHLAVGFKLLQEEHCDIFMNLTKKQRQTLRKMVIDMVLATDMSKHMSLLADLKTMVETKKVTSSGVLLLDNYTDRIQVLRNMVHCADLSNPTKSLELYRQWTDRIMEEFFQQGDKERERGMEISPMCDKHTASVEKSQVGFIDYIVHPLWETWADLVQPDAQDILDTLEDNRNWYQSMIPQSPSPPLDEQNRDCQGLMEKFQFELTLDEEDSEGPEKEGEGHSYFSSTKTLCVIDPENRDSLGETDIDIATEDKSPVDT
Chain of Cytochrome P450 1A2 (Homo sapiens) (P05177 whole entry, looked up): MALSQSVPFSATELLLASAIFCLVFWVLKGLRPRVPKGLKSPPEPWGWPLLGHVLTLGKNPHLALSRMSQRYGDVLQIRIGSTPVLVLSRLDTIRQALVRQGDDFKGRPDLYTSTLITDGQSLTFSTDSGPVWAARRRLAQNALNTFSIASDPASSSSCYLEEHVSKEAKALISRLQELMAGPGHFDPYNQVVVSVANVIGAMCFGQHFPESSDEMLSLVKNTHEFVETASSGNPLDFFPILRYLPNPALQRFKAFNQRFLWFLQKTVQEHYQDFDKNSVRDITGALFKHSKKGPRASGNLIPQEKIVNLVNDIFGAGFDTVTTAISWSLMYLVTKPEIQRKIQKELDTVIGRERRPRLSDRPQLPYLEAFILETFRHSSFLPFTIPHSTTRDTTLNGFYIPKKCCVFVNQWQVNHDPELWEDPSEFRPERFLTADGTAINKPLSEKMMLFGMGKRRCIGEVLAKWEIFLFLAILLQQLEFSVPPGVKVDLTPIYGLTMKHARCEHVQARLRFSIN
Chain of Lysosomal acid glucosylceramidase (Homo sapiens) (P04062 whole entry, looked up): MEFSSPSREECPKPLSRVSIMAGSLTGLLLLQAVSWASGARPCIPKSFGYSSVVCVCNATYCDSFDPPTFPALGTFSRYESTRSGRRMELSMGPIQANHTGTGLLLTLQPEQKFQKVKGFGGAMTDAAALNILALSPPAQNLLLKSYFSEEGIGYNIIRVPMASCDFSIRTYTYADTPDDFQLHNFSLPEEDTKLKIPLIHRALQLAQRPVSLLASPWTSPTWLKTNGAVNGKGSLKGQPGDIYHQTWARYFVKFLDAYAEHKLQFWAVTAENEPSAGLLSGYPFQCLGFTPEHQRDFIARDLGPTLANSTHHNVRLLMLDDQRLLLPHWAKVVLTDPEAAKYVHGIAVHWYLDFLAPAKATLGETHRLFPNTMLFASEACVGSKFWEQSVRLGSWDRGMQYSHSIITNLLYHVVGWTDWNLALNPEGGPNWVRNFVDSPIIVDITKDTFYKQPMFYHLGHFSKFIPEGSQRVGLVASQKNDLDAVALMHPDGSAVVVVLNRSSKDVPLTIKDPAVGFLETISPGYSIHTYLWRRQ
Chain of Cytochrome P450 2C19 (Homo sapiens) (P33261 whole entry, looked up): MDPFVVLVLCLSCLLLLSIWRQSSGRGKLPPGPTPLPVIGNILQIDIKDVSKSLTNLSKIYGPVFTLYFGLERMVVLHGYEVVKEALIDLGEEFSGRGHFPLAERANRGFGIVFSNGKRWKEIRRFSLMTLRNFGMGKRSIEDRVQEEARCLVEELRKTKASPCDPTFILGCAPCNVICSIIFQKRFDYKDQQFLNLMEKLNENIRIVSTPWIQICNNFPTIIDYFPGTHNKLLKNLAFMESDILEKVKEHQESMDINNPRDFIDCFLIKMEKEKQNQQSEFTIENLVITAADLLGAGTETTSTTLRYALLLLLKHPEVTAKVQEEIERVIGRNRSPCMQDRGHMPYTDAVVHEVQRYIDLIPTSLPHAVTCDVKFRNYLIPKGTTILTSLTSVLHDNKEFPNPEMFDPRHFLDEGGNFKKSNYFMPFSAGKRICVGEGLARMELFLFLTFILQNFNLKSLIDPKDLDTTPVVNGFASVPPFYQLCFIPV

On to `COc1ccccc1CNc1ncnc2ccc(-c3cccc(C#N)c3)cc12`, for which the Potency in [1] is > 11.4 µM (inactive); in assay [2], 0.251 µM (active); in assay [5], > 46 µM (inactive); in assay [7], 7.94 µM (active); in assay [9] it was 5.01 µM (active). In addition, the activity change, negative = inhibition in assay [3] was -8.04% (inactive); in assay [10], -12.8% (inactive). Besides, the activity, negative = inhibition in assay [4] was -17.5% (inactive). Besides, the Potency entry in assay [6], in assay [8], in [11] and in [12] was “inactive” throughout. The max response was -3.32% in [10] (setting [20]) and -14.8% in assay [10] (setting [21]).
Turning to `COCCn1c(=O)c(-c2ccc(OC)cc2)nc2cnc(N3CCN(C)CC3)nc21`, the activity change, negative = inhibition is 29.4% (inactive) in [13] and 6% (inactive) in assay [10]. Further, the Potency in assay [14] was > 9.22 µM (inactive); in assay [5] it was > 46 µM (inactive); in assay [16], 3.16 µM (active). Further, the Potency result in assay [6], in assay [15], in assay [17], in [11] and in [12] was “inactive” each time. In addition, the max response turned out to be 16% in assay [10] (setting [20]) and 21% in assay [10] (setting [21]).
Regarding `C#C[C@]1(O)CCC2C3CCC4=C(CCC(=O)C4)C3CC[C@@]21C` (stereo partly drawn), the Potency entry in assay [18] and in assay [12] was “inactive” throughout. Also, the result in assay [19] was inactive. The activity change, negative = inhibition in assay [10] was 7.93% (inactive). The results for the max response in [10] (setting [20]) and in assay [10] (setting [21]) were -6.89% and 3.32%, respectively.
`CN1CCN(c2ccnc(-c3ccc(N(C)C)cc3)n2)CC1`: the Potency was > 11.4 µM (inactive) in assay [1], 0.794 µM (active) in assay [2], > 46 µM (inactive) in [14] and > 46 µM (inactive) in [5]. Also, the activity change, negative = inhibition is -4.67% (inactive) in assay [13], 6.45% (inactive) in assay [3] and 10.5% (inactive) in assay [10]. For the same compound, the activity, negative = inhibition in assay [4] was -0.21% (inactive). The Potency result in assay [6], in [15], in assay [8], in [11] and in [12] was “inactive” in each case. Further, the activation in [16] was 1.71% (inactive). The figures for the max response in assay [10] (setting [20]) and in [10] (setting [21]) were 22.6% and 29.9%, respectively.
